Data as given in PubChem BioAssay AID1259319 (Sanford-Burnham Center for Chemical Genomics, 2017).
Hit rate of the full screen: of about 3,000 compounds, about 1,800 (60%) were called active.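 The calls were made as follows: active = activation at or above a set limit, or at least 3 SD above the negative control mean; inactive = the rest.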 The set was probably picked from earlier hits. These entries were drawn from the full list.

The compounds below were run against Nuclear receptor subfamily 1 group D member 1 (Homo sapiens) (UniProt P20393) (assay: modulators of Rev-erb alpha DNA binding, confirmation, biochemical, FITC-DNA, fluorescence polarization, single point (AID 1259319;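 also: 0% = 35 nM protein with DMSO and 100% = 750 nM protein high control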)). Conditions: 90 min, at 25 µM, stronger effect = higher value.
Sequence of Nuclear receptor subfamily 1 group D member 1 (Homo sapiens) (P20393 whole entry, looked up): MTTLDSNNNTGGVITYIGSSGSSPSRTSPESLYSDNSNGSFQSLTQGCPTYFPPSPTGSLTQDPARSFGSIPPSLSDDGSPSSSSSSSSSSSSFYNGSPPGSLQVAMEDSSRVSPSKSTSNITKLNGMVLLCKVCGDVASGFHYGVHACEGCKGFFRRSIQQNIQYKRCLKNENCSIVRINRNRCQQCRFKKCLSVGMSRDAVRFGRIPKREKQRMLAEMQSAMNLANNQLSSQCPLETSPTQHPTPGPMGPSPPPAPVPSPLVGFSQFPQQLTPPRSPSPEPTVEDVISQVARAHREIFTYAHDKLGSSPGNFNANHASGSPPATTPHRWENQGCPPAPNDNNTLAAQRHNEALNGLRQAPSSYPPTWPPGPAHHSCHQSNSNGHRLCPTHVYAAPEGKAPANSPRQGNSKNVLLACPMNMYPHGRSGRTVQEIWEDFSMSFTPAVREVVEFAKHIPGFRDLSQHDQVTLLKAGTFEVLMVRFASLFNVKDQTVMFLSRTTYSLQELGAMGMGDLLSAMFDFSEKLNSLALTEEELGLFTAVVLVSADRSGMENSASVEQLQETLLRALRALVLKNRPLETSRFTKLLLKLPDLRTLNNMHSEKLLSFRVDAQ
In the case of COc1ccccc1N=Nc1c(O)[nH]c(=S)[nH]c1=O, the activation is reported as 41% (active). For COC(=O)CN(CCCl)P1(=O)OCCCN1CCCl (configuration not stated), the activation was -6.07% (inactive).
